Drawing on PubChem BioAssay, this text covers activity remaining for 11 compounds.

SMILES strings stand for the structures. Where “and” joins values, the source holds several entries; their conditions need not be identical. Identical values can stand only once. Calls of active or inactive are those of the source. No rule for the calls is given here.

The experiment has as its system Aerobactin synthetase IucA (Klebsiella pneumoniae hvKP1). The experiment is described as follows: IucA enzyme inhibition, primary screen, biochemical, Spectrum library (AID 1346200).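 Also: 100% = wells without compound and 0% = wells lacking enzyme.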 The note with it: malachite green pyrophosphate, A620, at 8 µM, stronger effect = lower value.
On to `CC(=O)O[C@@H]1CC2C(C)(C)C(=O)[C@@H]3O[C@@H]3[C@]2(C)C2CC[C@]3(C)C(=CC(=O)O[C@H]3c3ccoc3)[C@@]21C` (stereo partly specified), for which the activity remaining was 99.4% (inactive).
With `CC(=O)OC1CCC2(C)C(=CC=C3C2CCC2(C)C3CCC2C(C)/C=C/C(C)C(C)C)C1(C)C` (stereo unspecified) the figure was 125% (inactive); with `O=C(O)c1cn(-c2ccc(F)cc2)c2cc(N3CCNCC3)c(F)cc2c1=O`, 118% (inactive).
The same measure for `CC(=O)O[C@H]1CC2CCC3C(CC[C@@]4(C)C3C[C@H]([N+]3(C)CCCCC3)[C@@H]4OC(C)=O)[C@@]2(C)C[C@@H]1[N+]1(C)CCCCC1` (stereo partly specified): 124% (inactive); for `COc1ccc2c(c1OC)C(=O)O[C@H]2[C@H]1c2c(cc3c(c2OC)OCO3)CCN1C`: 116% (inactive).
Consider `O=c1cc(-c2ccccc2)oc2c(O)c(O)ccc12`, for which the activity remaining was 92.5% (inactive).
The same measure for `CC(C)c1nc(N(C)S(C)(=O)=O)nc(-c2ccc(F)cc2)c1/C=C/[C@@H](O)C[C@@H](O)CC(=O)O`: 124% (inactive).
For `C[C@H](CC(=O)C1OC1(C)C)[C@H]1C(=O)C[C@@]2(C)C3=CCC4C(C)(C)[C@@H](O[C@@H]5OC[C@@H](O)[C@H](O)[C@H]5O)CC[C@@]45C[C@@]35[C@@H](O)C[C@]12C` (stereo partly specified), the activity remaining is 91.8% (inactive).
The same measure for `COc1ccc2c(C)cc(=O)oc2c1`: 92.2% (inactive); for `CN(C)CCC(c1ccc(Br)cc1)c1ccccn1` (stereo unspecified): 123% (inactive) and 96.1% (inactive); for `CC(=O)Oc1cc2c(c(C)c1OC(C)=O)CC=C1[C@@]2(C)CC[C@@]2(C)C3C[C@](C)(C(=O)O)CC[C@]3(C)CC[C@]12C` (stereo partly specified): 95.9% (inactive).
